Measured values: PubChem BioAssay

target: NADPH oxidase 5 (Homo sapiens) (UniProt Q96PH1); assay: NOX5-dependent H2O2 signal modulators, primary screen, NOX inhibitor project, cell-based, HEK293-NOX5, Amplex Red fluorescence (AID 1161); details: HEK293-NOX5, ionomycin, 45 min, higher = more signal
Sequence (Q96PH1 whole entry, looked up): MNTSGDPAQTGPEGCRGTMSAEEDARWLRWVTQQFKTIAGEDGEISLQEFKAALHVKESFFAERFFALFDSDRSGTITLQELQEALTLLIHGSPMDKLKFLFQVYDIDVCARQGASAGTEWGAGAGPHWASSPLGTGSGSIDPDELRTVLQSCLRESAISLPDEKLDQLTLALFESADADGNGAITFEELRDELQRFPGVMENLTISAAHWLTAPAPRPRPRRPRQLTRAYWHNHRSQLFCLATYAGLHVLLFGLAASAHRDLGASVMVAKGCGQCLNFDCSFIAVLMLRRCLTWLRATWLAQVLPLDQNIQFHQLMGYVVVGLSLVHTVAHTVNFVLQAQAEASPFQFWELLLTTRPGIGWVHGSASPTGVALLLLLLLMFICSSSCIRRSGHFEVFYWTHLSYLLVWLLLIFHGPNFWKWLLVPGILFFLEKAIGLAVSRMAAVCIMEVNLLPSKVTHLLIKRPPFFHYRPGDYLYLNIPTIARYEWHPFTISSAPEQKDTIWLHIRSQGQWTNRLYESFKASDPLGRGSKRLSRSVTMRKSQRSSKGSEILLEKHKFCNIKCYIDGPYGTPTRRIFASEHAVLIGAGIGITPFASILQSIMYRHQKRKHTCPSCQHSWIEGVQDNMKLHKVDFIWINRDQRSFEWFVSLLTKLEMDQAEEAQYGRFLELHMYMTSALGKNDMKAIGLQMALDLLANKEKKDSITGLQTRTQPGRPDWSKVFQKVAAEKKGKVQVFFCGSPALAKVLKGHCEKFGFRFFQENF

Structure (SMILES) | z-score
COCCOC(=O)N1C(=O)[C@@]2(c3ccccc31)[C@H](c1ccc(OCCO)cc1)N1[C@H](c3ccccc3)[C@H](c3ccccc3)OC(=O)[C@H]1[C@@H]2C(=O)N1CCCCCCC1 | 1.33
CCCCCN1CC=CC23O[C@@H]4/C=C\CCC(C)OC(=O)C4[C@H]2C(=O)N(CCCCCCO)[C@@H]3C1=O (stereo not given in full) | 1.74
COCCOC(=O)N1C(=O)[C@@]2(c3ccccc31)[C@H](c1ccccc1OCCO)N1[C@H](c3ccccc3)[C@H](c3ccccc3)OC(=O)[C@H]1[C@@H]2C(=O)N1CCCCCCC1 | 0.481
C=C[C@@H](OC)[C@H](OC(=O)Nc1ccc(SC)cc1)c1ccc(OCCO)cc1 | 0.00434
COC(=O)[C@@]1(Cc2ccc(F)cc2)[C@H]2c3cc(C(=O)N(C)C)n(Cc4c(CO)[nH]cc(C)c4=O)c3C[C@H]2CN1C(=O)c1ccccc1 | -3.5
Cc1ccccc1C(O)C1C=CC2C(=O)N(c3ccccc3)C(=O)C2N1Nc1ccc([N+](=O)[O-])cc1 (stereo not given) | -1.83
COc1cc(NN2C(C(O)c3cc(OC)c(OC)c(OC)c3)C=CC3C(=O)N(c4ccccc4)C(=O)C32)cc(OC)c1OC (stereo not given) | -6.87
C=CCC(OC(C)=O)[C@@H]1[C@@H](N(Cc2cccc3ccccc23)C(=O)c2cccc3ccccc23)c2cc(OCCCO)ccc2N1C(=O)c1ccc2ccccc2c1 (stereo not given in full) | -2.66
COC(=O)[C@@]1(Cc2ccccc2)[C@H]2c3cc(C(=O)N4CCCC4)n(CCSCCO)c3C[C@H]2CN1C(=O)c1ccccc1 | -0.987
Cc1cccc([C@H]2C[C@H]3C(I)=C[C@@H]2C(=O)[C@]32CO2)c1 | -0.835
O=C1C2C=CC(C(O)C=Cc3ccc([N+](=O)[O-])cc3)N(Nc3ccccc3)C2C(=O)N1c1ccccc1 (stereo not given) | -2.32
CC(=O)NCCCC[C@@H]1NC(=O)[C@H]2C[C@@H](C(=O)NCCCCCNC(=O)CS)[C@@H](c3cccc(OCCO)c3)N2C1=O | 0.697
C=C[C@H](C)[C@H](OC(=O)Nc1ccc(OC)cc1)c1ccc(OCCO)cc1 | -2.19
CCOC(=O)C[C@H]1[C@H](OC(=O)c2ccc(C(=O)c3ccccc3)cc2)[C@@H](NC(=O)CC(C)C)c2cc(OCCCO)ccc2N1C(=O)Cc1ccc(OC)cc1 | 0.522
Cc1ccccc1C(O)C1C=CC2C(=O)NC(=O)C2N1Nc1ccc(Cl)cc1Cl (stereo not given) | -2.02
COc1cc2c(cc1O)C(c1ccc(CN3CCCC3)cc1)N(C)CC2 (stereo not given) | -1.22
COc1ccc([Si](C)(C)[C@@H]2[C@@H](CCn3cc([C@H](O)c4ccccc4)nn3)O[C@]3(C(=O)N(Cc4cccc(N5C(=O)c6cccc7cccc5c67)c4)c4ccccc43)[C@H]2C)cc1 | 2.2
CC(C)(C)OC(=O)CC[C@]1(C(=O)N2CCCCC2)COC(c2ccc(OCCCO)cc2)=N1 | -2.08

Structure (SMILES) | z-score
COCCOC(=O)N1C(=O)[C@@]2(c3cc(C#CC4=CCCCC4)ccc31)[C@H](c1ccc(O)cc1)N1[C@H](c3ccccc3)[C@H](c3ccccc3)OC(=O)[C@H]1[C@@H]2C(=O)NC[C@H](O)c1ccccc1 | 1.55
CN(C)CCCCCCNC(=O)[C@@H]1C[C@@H]2C(=O)N[C@@H](CCCCN)C(=O)N2[C@@H]1c1ccc(O)cc1 | 1.13
Cc1ccc(N2C(=O)c3ccccc3[C@](C)(C(=O)NCc3ccccc3)[C@@H]2c2ccc(CO)cc2)nc1 | -0.583
C=C[C@@H](C)[C@@H](OC(=O)Nc1ccc(SC)cc1)c1ccc(OCCO)cc1 | -0.431
C=C(/C(=C/C[C@@H](OC(=O)c1ccncc1)c1cccc(OCCO)c1)c1cnc2ccccc2c1)C(C)C | -0.782
O=c1cccc(-c2ccco2)o1 | -0.722
O=C1C2C=CC(C(O)c3cc(C(F)(F)F)cc(C(F)(F)F)c3)N(Nc3ccccc3F)C2C(=O)N1c1ccccc1 (stereo not given) | -1.58
O=C(N1CCOCC1)[C@@]1(CCS(=O)(=O)c2ccccc2)N=C(c2ccc(OCCCO)cc2)O[C@H]1c1ccccc1 | 1.97
COCCCNC(=O)[C@@]1(Sc2ccc(C)cc2)CC(=O)N(C(C)C)[C@@H]1c1ccc(CO)cc1I | -0.854
C=C(C)[C@@H]1CC=C(C(O)C2C=CC3C(=O)N(c4ccccc4)C(=O)C3N2Nc2ccc(C#N)cc2)CC1 (stereo not given in full) | -2.27
C=C(COC)/C(=C/C[C@@H](OC(=O)c1ccncc1)c1ccccc1OCCO)c1cc(C(=O)OC)ccc1OC | -2.07
CC(C)C[C@@H]1NC(=O)[C@@H]2C[C@H](C(=O)NCCCCCC[N+](C)(C)C)[C@H](c3cccc(OCCO)c3)N2C1=O | 2.51
O=C1C2C=CC(C(O)c3ccco3)N(Nc3ccccc3)C2C(=O)N1c1ccccc1 (stereo not given) | -2.52
CCOC(=O)C[C@H]1[C@H](OC(=O)c2ccc(-c3ccccc3)cc2)[C@@H](NC(=O)Cc2ccc(OC)cc2)c2cc(OCCCO)ccc2N1C(=O)Cc1ccc(OC)cc1 | 1.52
CCOC(=O)C1=CC[C@@H](c2ccccc2)N(S(=O)(=O)c2ccc(C)cc2)[C@H]1c1cccc(OC)c1 | 0.732
CN1C=C(C(=O)OCCS(C)(=O)=O)C(C(=O)OCCS(C)(=O)=O)=CC(c2ccc(CO)cc2)=CC1c1cccs1 (stereo not given) | -1.98
COC(=O)C(CC#Cc1ccc2c(c1)[C@]1(C(=O)N2)[C@H](c2ccc(OCCO)cc2)N2[C@H](c3ccccc3)[C@H](c3ccccc3)OC(=O)[C@H]2[C@@H]1C(=O)N1CCN(c2ncccn2)CC1)C(=O)OC | 1.52
